Results on 86 molecules are retold here after PubChem BioAssay AID1259415 (National Center for Advancing Translational Sciences (NCATS), 2018).

The whole screen tested about 410,000 compounds, of which about 18,000 (4.4%) were called active. Roughly 7% stayed inconclusive and do not appear here. What follows is part of a selection rich in actives, with near analogues and random picks from the rest. A number with no mark means an inactive call. Cut-off read from the data, not from the text of the source: active = activity change below about -60%; inconclusive = no clear call, values can overlap the other calls; inactive = above about -39%.
% is set by controls: 0 for no effect and ±100 for the full control effect.

This assay can be described thus: qHTS Assay for inhibitors of the human cytomegalovirus (HCMV). The settings on record: HFF cells, HCMV-luciferase reporter, 72 h; at 57.5 µM; active compounds read low. The method in brief: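 Luciferase read-out from HCMV-luciferase-infected HFFs (MOI 1 PFU/cell) 72 h post infection at 37C; compounds added after 16 h cell attachment; activity normalized between buffer-only basal and Salinomycin (10uM) inhibitor controls.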
On the technique in general: Quantitative high-throughput screening tests each substance at several concentrations.
Consider `CC(=O)Nc1ccc(NC(=O)COC(=O)C2CCC(C(C)(C)C)CC2)cc1` (stereo unspecified), for which the activity change, negative = inhibition is -11.6%.
The same measure for `Cn1c(=O)n(C)c(=O)n(CC(=O)N2CCCCC2)c1=O`: 32.3%; for `O=C(NCCS(=O)(=O)NCc1ccc(F)cc1)c1ccccc1`: -9.67%; for `O=C(Nc1ccccc1)N1CCC(C(=O)N2CCN(Cc3ccccc3)CC2)CC1`: 0%.
Turning to `COc1cc(NC(=O)c2cc3ccc4cccnc4c3[nH]2)cc(OC)c1OC`, the activity change, negative = inhibition was 65%.
Consider `C=CCOc1cccc(CNCc2cccnc2)c1`, for which the activity change, negative = inhibition was 21.4%.
On to `CSc1nsc(NC(=O)Nc2ccccc2)n1`, for which the activity change, negative = inhibition was -76.6% (active).
The same measure for `Cc1cccc2c(=O)cc(CSc3ccccc3NC(=O)C(C)C)[nH]c12`: 45.6%; for `Cc1ccc(C)c(N2CCN(c3ccc4cc(S(=O)(=O)N5CCC(C)CC5)ccc4n3)CC2)c1`: 19%.
The same measure for `Oc1c(C(c2ccccc2Cl)N2CCOCC2)sc2nc(-c3ccco3)nn12` (stereo unspecified): -16.1%.
Regarding `CC1C(C)N(C(=O)CCl)c2ccccc2N1C(=O)CCl` (stereo unspecified), the activity change, negative = inhibition was -38.8%.
The same measure for `CCCCOc1ccc(CNC(=O)c2ccc3c(c2)N(C)C(=O)C2CCCCN32)cc1` (stereo unspecified): 25.7%; for `NC1=NC(c2cc(F)cc(F)c2)n2c(nc3ccccc32)N1` (stereo unspecified): -1.84%.
The same measure for `CCCOc1ccc(Cl)cc1Nc1nc(NCCO)nc(N2CCCC2)n1`: 14.9%; for `CCc1nnc(SCc2c(F)cccc2Cl)c2cc3sccc3n12`: -67.2% (active).
Take `O=C(NCCC1CCCCN1S(=O)(=O)c1ccc(F)cc1)C(=O)NC1CC1` (stereo unspecified): the activity change, negative = inhibition was -34%.
For `Cn1c(Cc2csc(N)n2)nnc1SC/C=C/c1ccccc1`, the activity change, negative = inhibition is -18.7%.
`CC(=O)N1C[C@@H](CO)[C@@H](N(C)C(=O)c2ccco2)C[C@H]1c1ccccc1`: the activity change, negative = inhibition was -4.23%.
For the molecule `Cn1c(NC(=O)c2ccccc2)nc2ccccc21`, the activity change, negative = inhibition is -84.9% (active).
The same measure for `Cc1ccc(/C=N/NC(=O)C(NC(=O)c2ccccc2)c2n[nH]c(=O)c3ccccc23)cc1` (stereo unspecified): 19.8%; for `CC1CCCN(c2cc3c(cc2F)c(=O)c(S(=O)(=O)c2cccc(Cl)c2)cn3Cc2ccccc2)C1` (stereo unspecified): -26.5%; for `CCOc1cc2[nH]c(=S)n(CCCN3CCCC3=O)c(=O)c2cc1OCC`: -13%.
In the case of `O=C(NC1CC(=O)N(c2ccc(F)cc2)C1)c1ccc(S(=O)(=O)N2CCCC2)cc1` (stereo unspecified), the activity change, negative = inhibition was -23.1%.
With `CCCOc1ccc(NC(=O)CC2C(=O)N(c3ccccc3)C(=O)N2Cc2ccco2)cc1` (stereo unspecified), the activity change, negative = inhibition is 38.3%.
For `Nc1ccc(C(=O)OCC(=O)NC2CCCc3ccccc32)cc1[N+](=O)[O-]` (stereo unspecified), the activity change, negative = inhibition was -3.15%.
With `COc1ccc(S(=O)(=O)N2CCN(c3ncnc4c(-c5ccccc5)nsc34)CC2)cc1`, the activity change, negative = inhibition is 3.62%.
As for `CCOc1cc(C2c3c(-c4ccc(Br)cc4)n[nH]c3C(=O)N2c2ccc(Cl)cc2)ccc1O` (stereo unspecified), the activity change, negative = inhibition was -106% (active).
The same measure for `CCOc1ccc(C(=O)N2CCN(CCc3ccccn3)CC2)cc1`: 7.37%.
Take `Cc1ccc(/C=N/NC(=O)COc2ccccc2-c2ccccc2)cc1`: the activity change, negative = inhibition is -81.9% (active).
The same measure for `O=C(Cn1ncc2c3ccccc3n(Cc3ccccc3)c2c1=O)NC1CCCCCC1`: 12.7%.
The same measure for `COC1=C[C@@H]2[C@@H]3Cc4ccc(OC)c(O)c4[C@]2(CCN3C)CC1=O`: -68% (active); for `CC(C)=CCCC(C)CN1CCC(n2nccc2NC(=O)c2ccccc2)CC1` (stereo unspecified): -18.5%; for `COc1ccccc1CC(NC(C)=O)C(=O)NC1CCN(C(=O)Nc2ccccc2Cl)CC1` (stereo unspecified): 0.54%.
Consider `O=C(NC1CCCC1)N1CC(=O)N2[C@H](C1)[C@@H](c1ccc(Br)cc1)[C@@H]2CO`, for which the activity change, negative = inhibition is 13.9%.
The same measure for `C=C(C)C1CC=C(C)/C(=N\NC(=O)CNc2ccccc2OC)C1` (stereo unspecified): -21.5%; for `Cc1ccc(NC(=O)Cc2ccc(NC(=O)N3CCCCc4ccccc43)cc2)cc1`: 2.61%.
As to `NS(=O)(=O)c1ccc(NC(=O)C(=O)Nc2ccc3nc4n(c(=O)c3c2)CCCCC4)cc1`, the activity change, negative = inhibition was 13.4%.
The same measure for `CCCCOC(=O)CSc1ncnc2sc3c(c12)CCC(C)C3` (stereo unspecified): -8.12%; for `Cc1ccc(-c2csc(NC(=O)C3=COCCO3)n2)cc1C`: -61.5% (active).
Take `O=C(Nc1cccc(-c2cscn2)c1)C1CCN(Cc2ccsc2)CC1`: the activity change, negative = inhibition was -33.6%.
The same measure for `CCn1c(C)c(C)c2cc(C(=O)NCCc3cc(OC)ccc3OC)ccc21`: 0%.
The same measure for `O=C(CCCN1C(=O)/C(=C/c2ccccc2)SC1=S)Nc1ccc(O)cc1`: -85.4% (active).
The same measure for `Cc1nc(N2CCOCC2)sc1C(=O)NN`: 0%.
Take `O=C(Nc1ccc(OC(F)(F)F)cc1)c1cc2c(=O)n3ccccc3nc2s1`: the activity change, negative = inhibition is -5.91%.
As for `O=C(CCC1CCCN(C(=O)c2ccc(F)c(F)c2)C1)N1CCN(c2ccccn2)CC1` (stereo unspecified), the activity change, negative = inhibition is -29.8%.
The same measure for `CC(=O)N1c2ccc(S(=O)(=O)NCCC(=O)N(C)C3CCCCC3)cc2CC1C` (stereo unspecified): -39.5%; for `COc1cc(NC(=O)Cn2nc(-c3ccc(C)c(C)c3)ccc2=O)cc(OC)c1`: 10.3%.
The same measure for `CCCOC1CCCN(C(=O)c2cc(COc3cncc(Cl)c3)on2)C1` (stereo unspecified): 45.7%; for `CNc1nc2cnc(-c3ccsc3)cc2n1Cc1ccccc1`: 12.4%; for `CC(=O)c1cccc(NC(=O)c2nc(-c3ccccc3)n(-c3cccc(C)c3)n2)c1`: -18.5%.
Turning to `O=C(Nc1nc2c(s1)CCCC2)c1ccccc1F`, the activity change, negative = inhibition is -68.5% (active).
Regarding `CCOC(=O)c1c(C)[nH]c2c1-c1ccccc1C(=O)C2=O`, the activity change, negative = inhibition is -99.7% (active).
The same measure for `CCCSc1nc2sc3c(c2c(=O)n1-c1cccc(Br)c1)CC(C)(C)OC3`: -0.221%; for `S=C(NCC1COc2ccccc2O1)Nc1ccc(Br)cc1` (stereo unspecified): -67.8% (active); for `COc1cc(CNCCSc2nnnn2C)ccc1OCc1ccc(Cl)cc1Cl`: -13.2%.
As to `CCn1cc(C(=O)N2CCN(c3cc(C)ccc3C)CC2)c(=O)c2cc(S(=O)(=O)N(C)C3CCCCC3)ccc21`, the activity change, negative = inhibition was 10.1%.
The same measure for `C=CCNC(=S)/N=c1/ccccn1Cc1ccccc1`: -98.8% (active).
The same measure for `CC(C)c1nc(CNC(=O)CC2C(=O)NCCN2Cc2cccc(F)c2F)cs1` (stereo unspecified): 12.4%; for `CCn1cc(C(=O)N2CCN(c3cc(Cl)ccc3C)CC2)c(=O)c2cc(S(=O)(=O)N3CCCC3)ccc21`: -11.4%.
The same measure for `O=C(CCS(=O)(=O)c1ccccc1)N(Cc1cccnc1)c1nc2c(F)cccc2s1`: 112%; for `CCS(=O)(=O)N1CCc2cc(C(=O)NCc3ccc(OC)cc3)ccc21`: 21.8%; for `CCOC(=O)c1c(CC(C)C)csc1/N=C/C1=C(O)CCCC1=O`: -98.2% (active).
For `Cc1cccc(N2CCN(C(=O)c3ccc4c(c3)CCN4S(=O)(=O)c3ccccc3)CC2)c1C`, the activity change, negative = inhibition is -25.8%.
The same measure for `COc1ccccc1CNS(=O)(=O)c1cc(Br)cc2c1N(C(C)=O)C(C)C2` (stereo unspecified): -27.7%.
For `CC(C)OP(=O)(OC(C)C)C(Nc1ccccc1)c1cccc([N+](=O)[O-])c1` (stereo unspecified), the activity change, negative = inhibition was -30.9%.
As to `CCCn1c(C(C)Nc2nc(-c3ccc(C)cc3)cs2)nc2cc(Cl)c(N3CCCCC3)cc21` (stereo unspecified), the activity change, negative = inhibition is 2.56%.
The same measure for `COc1cccc(CNC(=O)CCC(=O)N2CC3CCCN3c3ccccc32)c1` (stereo unspecified): -5.74%; for `CCN(CCCNC(=O)Cn1ncc2c([nH]c3ccccc32)c1=O)c1cccc(C)c1`: 19.5%.
Consider `Cc1cc(C)n2nc(C(=O)Oc3ccc4c(c3)OCO4)nc2n1`, for which the activity change, negative = inhibition was 12.7%.
Consider `COc1ccc2[nH]c3c(c2c1)CCN(C(=O)CCC1CCCC1)C3c1ccc(F)cc1` (stereo unspecified), for which the activity change, negative = inhibition was -81.8% (active).
Consider `Cc1cc(NC(=O)/C=C/C(=O)N(CC(=O)NC2CCCC2)c2ccc(F)cc2)no1`, for which the activity change, negative = inhibition was 29.1%.
The same measure for `Cc1ccc(NC(=O)c2ccc(Cl)nc2)cc1S(=O)(=O)N1CCOCC1`: -8.05%; for `COc1ccccc1CNC(=O)NCc1noc2ccc(C)cc12`: -4.73%; for `CCN(c1ncnc2c1cnn2-c1ccc(C)cc1)C1CCCCC1`: -79.6% (active).
Turning to `Cc1ccc(OCCCCN2CCCCC2)c(Br)c1`, the activity change, negative = inhibition is -23.7%.
For `C/C(=N\NC(=O)COc1c(C)cccc1C)c1cccs1`, the activity change, negative = inhibition was -1.76%.
The same measure for `Cc1nc2ccn(Cc3cccnc3)c(=O)c2cc1C(=O)N1CCN(c2ccccc2F)CC1`: 10.9%; for `Cc1ccc(-c2cc(N)n(Cc3cccc(Cl)c3)n2)cc1`: -21.8%.
`CCCCc1nnc(NC(=O)CSc2nc(N)cc(=O)[nH]2)s1`: the activity change, negative = inhibition was -10.9%.
On to `COc1ccc(-c2nonc2NC(=O)c2oc3ccc(F)cc3c2C)cc1OC`, for which the activity change, negative = inhibition is -12.8%.
The same measure for `COc1ccc(N2C(=O)C(CC(=O)Nc3ccccc3)N(Cc3ccc(OC)c(OC)c3)C2=O)cc1` (stereo unspecified): 38.3%; for `CCc1ccc(CCC(=O)Nc2ccc(S(N)(=O)=O)cc2)o1`: -16.8%; for `CCCCNC(=O)C(C)N(CCN(C)C)C(=O)CCCN1C(=O)NC(c2ccc(Cl)cc2)C(C(=O)OCc2ccccc2)=C1C` (stereo unspecified): -68% (active).
The same measure for `Cc1ccc(-n2nc(C)c3c(C)cc(=O)n(CC(=O)Nc4ccc(C(C)C)cc4)c32)cc1`: 11%; for `Cc1cc(C)cc(-n2c(SCC(=O)NCC3CCCO3)nc3c([nH]c4ccccc43)c2=O)c1` (stereo unspecified): 10.8%.
For `O=C(Nc1ccc2oc(-c3ccc(O)c(Br)c3)nc2c1)c1cc2ccccc2o1`, the activity change, negative = inhibition is 17.1%.
